Activity calls are given as the source filed them. How the calls were made is not given here.
Target: Bifunctional epoxide hydrolase 2 (Homo sapiens) (UniProt P34913)
Experiment: sEH inhibitor concentration-response potency, dose response, biochemical, human sEH, fluorescence, Infinite200 (AID 1026)
Settings: recombinant human sEH, fluorogenic substrate, at 0.2 µM, hits give high values

Chain of Bifunctional epoxide hydrolase 2 (Homo sapiens) (P34913 whole entry, looked up): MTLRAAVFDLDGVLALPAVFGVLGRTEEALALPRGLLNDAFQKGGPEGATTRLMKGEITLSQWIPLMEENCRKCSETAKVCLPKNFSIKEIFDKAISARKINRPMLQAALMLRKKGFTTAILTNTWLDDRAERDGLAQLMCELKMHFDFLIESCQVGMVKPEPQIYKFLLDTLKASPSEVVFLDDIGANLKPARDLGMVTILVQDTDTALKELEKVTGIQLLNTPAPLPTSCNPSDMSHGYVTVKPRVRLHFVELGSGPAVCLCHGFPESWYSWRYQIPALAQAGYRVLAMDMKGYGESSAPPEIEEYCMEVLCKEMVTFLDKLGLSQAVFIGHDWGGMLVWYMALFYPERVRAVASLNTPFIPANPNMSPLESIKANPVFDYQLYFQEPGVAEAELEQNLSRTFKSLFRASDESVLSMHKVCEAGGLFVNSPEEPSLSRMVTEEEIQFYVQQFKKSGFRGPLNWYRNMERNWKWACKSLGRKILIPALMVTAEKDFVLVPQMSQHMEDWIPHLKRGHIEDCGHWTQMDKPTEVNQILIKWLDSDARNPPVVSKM

inhibition, inactive:
Cc1ccc(Cn2ccc(=O)c(Cc3c(Cl)cccc3Cl)c2C)cc1 63.6%
CC(=O)NC1CC2CCCC(C1)N2C(=O)Nc1ccc(Cl)c(C(F)(F)F)c1 (centres undefined) 41.4%
CC(C)(C)c1cnnn1-c1ccc(NC(=O)c2ccc3c(c2)OCO3)cc1 68.6%
CCCOc1cccc(/C=N/NC(=O)c2csc(C)c2C)c1 49.7%
CCCCNC(=O)CSc1nc2ccc(NC(=O)CSc3nnc(COc4ccccc4C)n3C)cc2s1 58.5%
Cc1cccc(NC(=O)Nc2cccc(Oc3c(F)c(F)c(F)c(F)c3F)c2)c1 47.7%
O=C(NCCC1=CCCCC1)c1ccc2c(c1)N(Cc1ccccc1)C(=O)CS2 52.3%
CC(NC(=O)NC12CC3CC(CC(C3)C1)C2)C1CCCO1 (centres undefined) 71.5%
Cc1ccccc1C(=O)N1CCC(C(=O)Nc2ccc(S(=O)(=O)N(C)C(C)C)cc2)CC1 50.3%
CCn1c(C(=O)N2CCCC(C(=O)NCCCc3ccccc3)C2)cc2sccc21 (centres undefined) 65.6%
O=C(CCCN1C(=O)c2ccccc2C1=O)Nc1ccc(S(=O)(=O)N2CCCCC2)cc1 58%
CCOc1ccc(NC(=O)N2CCC(c3ccc(C)cc3)C2)cc1 (centres undefined) 50.5%
O=C(NC1CCCCCCC1)C1CCN(c2nc3ccccc3o2)CC1 73.5%
O=C(NCCC1=CCCCC1)C1CCCN(S(=O)(=O)c2ccccc2)C1 (centres undefined) 48.7%
CCCCC(CC)CNC(=O)C1CCCN(S(=O)(=O)c2cnc[nH]2)C1 (centres undefined) 49.9%
Cc1ccc(SCCC(=O)NCCSCc2ccccc2C)cc1 52.5%
CC(Cc1cccs1)NC(=O)Nc1cccc(Cl)c1 (centres undefined) 51.7%
O=C(CSCc1ccc(Cl)cc1)N/N=C/c1ccc(Cl)cc1Cl 55.6%
O=C(NCc1ccc2c(c1)OCO2)C1CCN(c2ccc(S(=O)(=O)N3CCCC3)cc2)CC1 52.2%
O=C(Nc1cccc(F)c1)NC1CC2CCCC(C1)N2C1CC1 (centres undefined) 58.4%
CC1CCCN(S(=O)(=O)c2ccc(NC(=O)c3cccc(-n4cnnn4)c3)cc2)C1 (centres undefined) 59%
CC(C)c1ccc(NC(=O)N2CCC(c3nc4ccccc4o3)CC2)cc1 66.3%
COc1ccc(CCN2C(=O)C3C4CC(C5C(C(=O)N/N=C\c6ccc(Cl)cc6)=NOC45)C3C2=O)cc1OC (centres undefined) 67.1%
CC(c1ccccc1)N1CCn2c(nc3cc(NC(=O)NC4CCCCC4)ccc32)C1 (centres undefined) 70.1%
O=C(NCCc1ccccc1)NC1CCCCC1 44.6%
O=C(Nc1cccc2ccccc12)c1ccc(OC(=S)N2CCOCC2)cc1 68.8%
O=C(NCC1CCCC(CNC(=O)N2CCc3ccccc32)C1)N1CCc2ccccc21 (centres undefined) 60.4%
CCCC(=O)Nn1cnc2c(c1=O)C1(CCCCC1)Cc1ccccc1-2 71.2%
O=C(NCCC(c1ccccc1)c1ccccc1)c1ccc(Br)o1 72%
O=C(NC12CC3CC(CC(C3)C1)C2)N1CCC(O)(c2ccc3c(c2)OCO3)CC1 46%
O=C(N/N=C\c1ccc(Cl)s1)c1cccs1 74%
O=C(NCCC1=CCCCC1)c1ccc(Cl)c(S(=O)(=O)N2CCOCC2)c1 68.1%
O=C(N/N=C/c1cccc(O)c1)c1csc2ccccc12 54.3%
Cc1ccc(NC(=O)NCCCc2ccccc2)cc1 48.7%
O=C(Nc1cccc(C(F)(F)F)c1)NC1CCCCC1 66.5%
O=C(COc1c(F)c(F)c(C(F)(F)F)c(F)c1F)Nc1ccc(N2CCOCC2)c(Cl)c1 49.2%
O=C(Nc1ccccc1)Nc1ccc(S(=O)(=O)N2CCCCC2)cc1 72.3%
CCn1c(C(=O)N2CCC(C(=O)NCCCSC3CCCCC3)CC2)cc2sccc21 61.7%
CCc1ccc(/C=N/NC(=O)c2ccc(OC3CCCC3)cc2)s1 65.8%

From PubChem BioAssay AID1026 (Columbia University Molecular Screening Center, 2008)
